# Assay results taken from the supplement of paper PMC10981050.
# Several values for one entry are separate records, joined by “and”; a condition that tells them apart may be missing. Identical values can stand only once.
# Tests used:
# Experiment in all cases: cell viability relative to vehicle control; higher = less cytotoxic
# Details in all cases: 10 µM
# K562 = test system: K562
# Summary of the method: (§1)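 After removal of identity-inconsistent compounds, the Selleck bioactive, kinase and epigenetic probe libraries were screened on CRISPR-edited mutant clones and isogenic wild-type clones of four leukaemia lines. Plates were 384-well, each well holding 2000 cells in 50 µL medium and receiving a single 10 µM acoustically dispensed dose. CellTiter-Glo luminescence was read 48 h later, after the supernatant was taken off. Genedata Screener was used to express viability as percent of the on-plate vehicle control.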
# MARIMO = test system: MARIMO
# Summary of the method: as §1
# MOLM14 = test system: MOLM14
# Summary of the method: as §1
# OCI-AML2 = test system: OCI-AML2
# Summary of the method: as §1
Compound,cell viability (K562; SRSF2 genotype: SRSF2 P95H/wt),cell viability (K562; SRSF2 genotype: SRSF2 wt/wt) [%],cell viability (MARIMO; SRSF2 genotype: SRSF2 P95H/wt) [%],cell viability (MARIMO; SRSF2 genotype: SRSF2 wt/wt) [%],cell viability (MOLM14; SRSF2 genotype: SRSF2 P95H/wt) [%],cell viability (MOLM14; SRSF2 genotype: SRSF2 wt/wt) [%],cell viability (OCI-AML2; SRSF2 genotype: P95H/wt) [%],cell viability (OCI-AML2; SRSF2 genotype: wt/wt) [%]
CC#C[C@]1(O)CC[C@H]2[C@@H]3CCC4=CC(=O)CCC4=C3[C@@H](c3ccc(N(C)C)cc3)C[C@@]21C [Mifepristone (Mifeprex)],84.3% and 91.5%,86.8,86.7,90.7,79.7,89.6,104,92.6
COc1ccccc1Oc1c(NS(=O)(=O)c2ccc(C(C)(C)C)cc2)nc(-c2ncccn2)nc1OCCO [Bosentan Hydrate],99.5% and 99.8%,98.6,97.3,104,97.1,105,112,95.2
Cc1cccc(Oc2cnc(=O)[nH]c2)c1,97.7% and 96%,99.4,94.2,97,100,97.4,103,101
CC(C)(NS(=O)(=O)c1ccc2c(Cl)cnc(N=C(N)N)c2c1)C(=O)O,102% and 104%,104,101,111,101,102,99.1,117
CCn1cc(NC(=S)Nc2cc(Cl)ccc2OC)c(C(N)=O)n1,92% and 90.5%,89.8,99.1,99.4,96.9,95,95.2,92.5
Cc1cc([N+](=O)[O-])ccc1NS(=O)(=O)c1cc(Cl)ccc1Cl,79.9% and 88%,86.3,96.4,92.9,92.3,90.9,93.1,97.1
CCOC(=O)c1cc2ccccc2oc1=O [Ethyl Coumarin-3-carboxylate],96.8% and 96.2%,92.9,94.3,97.2,88.7,98,95,96.8
Cn1cc(-c2cnn3c(N)c(Br)c([C@@H]4CCCNC4)nc23)cn1,42.2% and 58.8%,25.3,50.4,61.6,12.8,7.07,9.84,11.1
O=C1OC(C(O)CO)C([O-])=C1O.[Na+] (configuration not stated) [Sodium erythorbate],104% and 106%,114,106,107,102,110,114,119
CN(C)c1ccc(-c2nc3ncc(Cl)c(N4CCN(CC(=O)Nc5nccs5)CC4)c3[nH]2)cc1,95.8% and 101%,95.2,96.9,109,78.9,87.5,92.4,95.1
Cn1cc(-c2ccncc2)c(-c2ccc(OCc3ccc4ccccc4n3)cc2)n1,79.8% and 91.7%,91.2,93,90.4,65,71.4,71.5,68
CCC/C=C1\OC(=O)C2=C1CCC=C2 [Ligustilide],84.1% and 83.7%,85.5,60.9,65.6,52.7,49.4,64.8,63.9
CCCCCCCC/C=C\CCCCCCCC(=O)OCC [Ethyl Oleate],101% and 94.1%,97.8,86.5,100,92.3,95,88.7,93.7
Cc1cc(F)c(Nc2ncnc3cc(OCc4ccccc4)ccc23)cc1O,82.7% and 95.5%,94.6,73.6,97.9,93.3,102,71.2,81
COc1ccc(CNc2nc(N3CCC[C@H]3CO)ncc2C(=O)NCc2ncccn2)cc1Cl [Avanafil],96.2% and 96.6%,98.8,104,106,103,104,102,105
CC(=O)c1ccccc1 [Acetophenone],98.7% and 89.7%,91.4,84.5,91.5,90.6,91.1,85.3,83.6
CCOC(=O)CCNc1cc(N2CCc3ccccc3CC2)nc(-c2ccccn2)n1,26.1% and 28.9%,27.6,25.8,27.4,30.4,24.4,28.8,25.8
Cc1cc(C)c(-c2csc(NC(=O)c3ccccc3)n2)c(C)c1,58.4% and 51.8%,51,35.1,31.6,45,40.5,39.5,27.5
C[C@H]1CNC(=O)c2cnn3ccc(nc23)N[C@H](C)c2cc(F)ccc2O1,14.4% and 36.7%,18,48.6,51.6,9.21,5.47,8.06,19.4
